Rows were chosen to be rich in hits. Some 9.4% of all compounds tested hit in one or more screens of this group.
NPC1 prom act = activates the NPC1 promoter; Huh7 NPC1 promoter luciferase reporter, 24 h; Potency, µM (highest dose often 9.22 µM), inactives show at the top dose activation, most hits filed as activators; hit rate 2.4% among 320,000; AID 485313; further: % of control where 0% means no effect; nearly all actives have a fitted effect of over 60% in size
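Stably transfected Huh7 (NPC1 promoter→luciferase), 1500 cells/well in Opti-MEM + 10% FBS, 2 h settle, then compound 24 h at 37 °C. Luminescence after 10 min with Amplite reagent.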
FLuc counter = counter-screen for miR-21 project: firefly luciferase inhibitors or activators | hit rate 6.9% among 360,000 | Potency, µM (highest dose often 57.5 µM), for inactives: top-dose activity change, negative = inhibition, actives largely listed as inhibitors | purified FLuc, Km substrates, luminescence inhibition;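 further: plate controls were vehicle for no effect and reference inhibitor for full effect; nearly all actives have a fitted effect of over 55% in size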
Target sequence (P08659 whole entry, looked up): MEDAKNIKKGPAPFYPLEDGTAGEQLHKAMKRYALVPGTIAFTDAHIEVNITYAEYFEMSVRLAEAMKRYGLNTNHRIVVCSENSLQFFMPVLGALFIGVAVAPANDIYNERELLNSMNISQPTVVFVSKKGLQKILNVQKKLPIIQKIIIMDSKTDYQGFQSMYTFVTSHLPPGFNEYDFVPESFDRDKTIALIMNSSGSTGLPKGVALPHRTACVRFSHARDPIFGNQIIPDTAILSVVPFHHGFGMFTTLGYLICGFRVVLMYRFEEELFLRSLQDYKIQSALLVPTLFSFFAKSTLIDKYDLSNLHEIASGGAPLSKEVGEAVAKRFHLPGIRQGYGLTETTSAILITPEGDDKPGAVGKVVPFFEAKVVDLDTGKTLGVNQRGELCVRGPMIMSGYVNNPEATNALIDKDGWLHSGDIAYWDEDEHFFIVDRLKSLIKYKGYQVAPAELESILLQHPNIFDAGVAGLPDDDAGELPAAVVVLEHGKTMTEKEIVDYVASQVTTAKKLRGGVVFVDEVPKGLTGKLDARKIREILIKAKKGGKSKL
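Purified P. pyralis luciferase (10nM final) with 10uM D-luciferin and 10uM ATP (Km levels) in 50mM Tris acetate pH 7.5, 10mM Mg acetate, 0.01% Tween-20, 0.05% BSA; qHTS 6-point titration, ~60 µM downward; luminescence read.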
ELG1 genotoxic = inducers of genotoxicity in HEK293T ELG1-luciferase cells; AID 504466; Potency, µM (highest dose often 46 µM), for inactives: at the highest dose activity change, positive = activation, most hits filed as activators; HEK293T ELG1-luciferase reporter, luminescence, 16 h; hit rate 1.3% among 330,000; further: % of control where 0% means no effect; nearly all actives have a fitted effect of over 60% in size
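DMSO vehicle served as control against compound-treated ELG1-luciferase HEK293T cells; exposure lasted 16 hr at 37 °C and 5% CO2, followed by ONE-Glo luminescence detection after 30 min.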
SMN2 splice up = SMN2 splice variant enhancement; HEK293 SMN2-luciferase splicing reporter, luminescence, 30-36 h; Potency, µM (doses to about 46.1 µM), for inactives: top-dose activity change, positive = activation, actives largely listed as activators; hit rate 2.8% among 210,000; AID 1458; further: % of control where 0% means no effect; nearly all actives have a fitted effect of over 55% in size
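qHTS luciferase splicing reporter: luminescence rises when SMN2 exon 7 is included in transfected HEK293 cells. Compound exposure lasted 30-36 h at 37C, with 4.5 mM final sodium butyrate as control, followed by a ONE-Glo read.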
ELG1 repair inh = blocks ELG1-dependent DNA repair in HEK293T cells | HEK293T ELG1-luciferase reporter, luminescence, 16 h; DNA damage induced by 5-fluorouridine | Potency, µM (highest dose often 46.1 µM), for the others: top-dose activity change, negative = inhibition, usual class: inhibitors | hit rate 2.3% among 330,000; further: on the % scale 0 is the no-effect control and ±100 the full control effect; nearly all actives have a fitted effect of over 55% in size
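Luminescence from the luciferase reporter, measured 30 min after ONE-Glo reagent at room temperature, was the read-out. Beforehand, 2,000 cells per well were exposed for 16 hr at 37 °C to 5-fluorouridine together with compound or vehicle.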
Rab9 prom act = Rab9 promoter activation | Huh7 Rab9 promoter-luciferase reporter, luminescence, 24 h | Potency, µM (top dose mostly 9.22 µM), for inactives: top-dose activation, negative = inhibition, usual class: activators | hit rate 2.8% among 320,000; further: % of control where 0% means no effect; nearly all actives have a fitted effect of over 60% in size
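Luminescence read-out: Huh7 cells stably expressing Rab9-luciferase, treated 24 h with compound at 37 °C, then lysed with luciferase reagent for 10 min at ambient before reading.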
* = called active by the depositor; [ ] = dose if it differs, or a comment. The call rests on the fitted dose curve; in most records, active means well fitted curve in the direction sought with a large enough effect; inconclusive means small, poorly fitted or top-dose-only effect, or another doubt; inactive means no such curve, though single readings can be large; an effect the other way counts as inactive or inconclusive. Potency means the concentration at half of the fitted maximal effect.

For Cc1ccc(C)c(NC(=O)CN2CCSc3ccc(S(=O)(=O)N4CCCC4)cc32)c1 the results were FLuc counter 2.0%.
CN(C)c1cccc(C(=O)OCCNC(=O)c2cccc(S(=O)(=O)N3CCOCC3)c2)c1 was read as NPC1 prom act -4.8%, FLuc counter -18.0%, ELG1 genotoxic -7.1%, ELG1 repair inh 7.3µM* and Rab9 prom act -9.7%.
`O=c1nc(Nc2cccc(Cl)c2)oc2cc(Cl)oc(=O)c12` gave NPC1 prom act 17.7%, FLuc counter 13.5µM*, ELG1 genotoxic 5.8%, ELG1 repair inh inconclusive and Rab9 prom act -1.9%.
Cn1sc(NC(=O)c2ccc(Cl)cc2)nc1=O was read as NPC1 prom act 3.98µM*, FLuc counter 2.39µM*, ELG1 genotoxic inconclusive, SMN2 splice up inconclusive, ELG1 repair inh inconclusive and Rab9 prom act 3.55µM*.
Screening CCn1c(C)nc2cc(NC(=O)Nc3cccc(C(C)=O)c3)ccc21 returned NPC1 prom act 2.82µM*, FLuc counter 1.51µM*, ELG1 genotoxic -9.2%, ELG1 repair inh inconclusive and Rab9 prom act inconclusive.
`COc1ccccc1-n1c(SCc2cc(=O)oc3cc(O)ccc23)nc2ccccc2c1=O` gave NPC1 prom act 2.4%, FLuc counter inconclusive, ELG1 genotoxic 0.3%, SMN2 splice up 22.9%, ELG1 repair inh inconclusive and Rab9 prom act -2.7%.
Screening C/C(=N\OC(=O)c1ccc(F)cc1)c1ccc(F)c(F)c1 returned NPC1 prom act 0.2%, FLuc counter 1.69µM*, ELG1 genotoxic 0.5%, ELG1 repair inh 6.6% and Rab9 prom act inconclusive.
Screening COC(=O)c1ccc(COc2ccccc2/C=C(\C#N)C(=O)Nc2c(C)cccc2C)cc1 returned NPC1 prom act -12.5%, FLuc counter -0.6%, ELG1 genotoxic 10.9%, SMN2 splice up 6.5%, ELG1 repair inh 25.9µM* and Rab9 prom act -10.6%.
For Cc1cc(C)cc(-n2c(SCC(N)=O)nc3c(oc4ccccc43)c2=O)c1 the results were FLuc counter 1.1% and SMN2 splice up 0.1%.
For O=C(O)c1cc(-c2c[nH]c3ccccc23)nc2cc3ccccc3cc12 the results were NPC1 prom act 27.5%, FLuc counter 0.675µM*, ELG1 genotoxic 17.4%, ELG1 repair inh inconclusive and Rab9 prom act 25.3%.
Screening COc1ccccc1C(O)Cc1nc2ccccc2n1C (stereo not given) returned NPC1 prom act 28.6%, FLuc counter inconclusive, ELG1 genotoxic inconclusive, SMN2 splice up 1.6%, ELG1 repair inh inconclusive and Rab9 prom act inconclusive.
For O=C(N=Nc1c(O)[nH]c2ccccc12)c1cc(-c2ccc(F)cc2)n[nH]1 the results were NPC1 prom act -2.5%, FLuc counter -0.2%, ELG1 genotoxic -3.4%, SMN2 splice up 18.9%, ELG1 repair inh 0.7% and Rab9 prom act -5.0%.
For O=C(NCCc1csc(-c2ccccc2)n1)c1c(F)cccc1F the results were NPC1 prom act 2.0%, FLuc counter inconclusive, ELG1 genotoxic -13.6%, SMN2 splice up -66.3%, ELG1 repair inh inconclusive and Rab9 prom act -1.0%.
CCCN1CCC(=O)N([C@H](CSc2ccccc2)c2ccccc2)CC1 was read as NPC1 prom act inconclusive, FLuc counter inconclusive, ELG1 genotoxic 13.8%, ELG1 repair inh inconclusive and Rab9 prom act inconclusive.
`CC(C)c1cc(C(=O)Nc2cc(Br)ccc2O)no1` gave NPC1 prom act 23.8%, FLuc counter inconclusive, ELG1 genotoxic inconclusive, SMN2 splice up inconclusive, ELG1 repair inh inconclusive and Rab9 prom act inconclusive.
For COc1ccc(-c2csc3ncnc(N4CCN(S(=O)(=O)c5ccc(C)cc5)CC4)c23)cc1 the results were NPC1 prom act -2.9%, FLuc counter 4.5%, ELG1 genotoxic -7.8%, ELG1 repair inh 20.6µM* and Rab9 prom act -1.8%.
Screening C/C(=N/NS(=O)(=O)c1ccc(C)cc1)c1cccc(NC(=O)c2cccc(Cl)c2)c1 returned NPC1 prom act -1.1%, FLuc counter 16.9µM*, ELG1 genotoxic -11.0%, SMN2 splice up -13.3%, ELG1 repair inh -4.8% and Rab9 prom act -5.1%.
Screening COc1ccc(-c2cc(-c3nnc(COC(=O)CC4CC5CCC4C5)o3)c3ccccc3n2)cc1OC (stereo not given) returned NPC1 prom act -5.0%, FLuc counter inconclusive, ELG1 genotoxic -2.5%, SMN2 splice up -13.4%, ELG1 repair inh 18.4µM* and Rab9 prom act -0.6%.
For CCOC(=O)c1ccc(-c2ccc3c(c2)CCC3)nc1C the results were NPC1 prom act 1.58µM*, FLuc counter 1.51µM*, ELG1 genotoxic 3.66µM*, ELG1 repair inh inconclusive and Rab9 prom act 1µM*.
For O=C(Nc1ccc(Cl)cc1)N1CCN(c2ccccc2)CC1 the results were NPC1 prom act 4.4%, FLuc counter inconclusive, ELG1 genotoxic -1.6%, SMN2 splice up -4.2%, ELG1 repair inh -7.5% and Rab9 prom act 11.0%.
For O=C(COC(=O)CNC(=O)c1ccc(Br)o1)Nc1ccc2c(c1)OCCO2 the results were NPC1 prom act -1.9%, FLuc counter -3.1%, ELG1 genotoxic -1.3%, SMN2 splice up 4.5%, ELG1 repair inh 14.2% and Rab9 prom act 7.2%.
For COc1c(-c2coc3cc4c(cc3c2=O)CC(O)C(C)(C)O4)ccc2c1C=CC(C)(C)O2 (stereo not given) the results were SMN2 splice up -115.7%.
Screening COc1ccc(N2C(=O)CS(=O)(=O)C23C(=O)N(Cc2ccc(F)cc2)c2ccc(C)cc23)cc1 (stereo not given) returned FLuc counter 2.8%.
For COc1cccc(-n2c(SCC(=O)N3CCc4ccccc43)nc3c([nH]c4ccccc43)c2=O)c1 the results were FLuc counter 0.1%.
For CC(C)n1c(NCc2nc3ccccc3n2C)nc2ccccc21 the results were NPC1 prom act -0.3%, FLuc counter -18.4%, ELG1 genotoxic -2.4%, SMN2 splice up -3.2%, ELG1 repair inh 6.3% and Rab9 prom act 1.6%.
For CCCCCc1nnc(NC(=O)C2CCCO2)s1 (stereo not given) the results were NPC1 prom act 27.8%, FLuc counter inconclusive, ELG1 genotoxic 13µM*, SMN2 splice up inconclusive, ELG1 repair inh inconclusive and Rab9 prom act inconclusive.
Screening COCCN(C(=O)COC(=O)/C=C/c1nc2ccccc2s1)c1c(N)n(Cc2ccccc2)c(=O)[nH]c1=O returned NPC1 prom act 2.2%, FLuc counter 21.3µM*, ELG1 genotoxic -22.3%, ELG1 repair inh inconclusive and Rab9 prom act -2.1%.
Screening CCOc1ccc(CCNC(=O)CN2C(=O)COc3ccc(S(=O)(=O)N4CCC(C)CC4)cc32)cc1 returned FLuc counter -6.4% and SMN2 splice up -3.9%.
For CC(=O)c1ccc(NC(=O)Nc2ccc(Cl)cc2)cc1 the results were NPC1 prom act 1.41µM*, FLuc counter 12µM*, ELG1 genotoxic 2.06µM*, SMN2 splice up 12.6µM*, ELG1 repair inh inconclusive and Rab9 prom act 1.41µM*.
CNC(=O)Nc1ccc2nc(C)oc2c1 was read as NPC1 prom act -7.3%, FLuc counter 2.7%, ELG1 genotoxic -0.3%, ELG1 repair inh 11.0% and Rab9 prom act -9.2%.
